DAX1 inh-1 = DAX1 (NR0B1) inhibition, primary screen. HEK293T StAR-luciferase reporter, SF-1/DAX-1 repression relief. inhibition, % at 6.8 µM. actives 1.1% (n = 370,000). AID 652010;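 active = inhibition above the mean over all tested compounds plus 3 SD, cut at about 3.6% in these data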;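 note: higher inhibition means more luminescence from relief of DAX-1 repression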
hcDAF-12 act = activators of H. contortus DAF-12 nuclear receptor; AID 652067; activation, % at 6.8 µM; actives 1.4% (n = 370,000); HEK293 hcDAF-12 lit1-tk-luc reporter, luminescence; 0% DMSO, 100% Δ7-dafachronic acid;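 active = activation above the mean of all tested compounds plus 3 SD, cut at about 5.5% in these data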
hgDAF-12 ag = agonists of H. glycines DAF-12 nuclear receptor | HEK293 GAL4-hgDAF12 UAS-luciferase reporter, agonist luminescence; normalized to butyrate control | activation, % at 6.8 µM | actives 1.8% (n = 370,000) | AID 687014;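 active = activation above a cutoff set at the mean of all screened compounds plus 3 SD, cut at about 10% in these data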
ssDAF-12 act = activates DAF-12 receptor from parasite S. stercoralis; HEK293 ssDAF-12/GRIP1 lit1-tk-luc reporter, luminescence; % of 3 µM dafachronic acid response; activation, % at 6.8 µM; AID 652126; actives 1% (n = 370,000);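 active = activation above the mean over all tested compounds plus 3 SD, cut at about 0.9% in these data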
DAX1 inh-2 = NR0B1 (DAX1) inhibition | HEK293 Gal4-DAX1 luciferase reporter, luminescence | inhibition, % at 6.75 µM | actives 0.99% (n = 340,000) | AID 504766;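 active = inhibition above the mean over all tested compounds plus 3 SD, cut at about 4.2% in these data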;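 note: inhibition shows as a rise in luminescence from relieved DAX1 repression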
Target sequence (P51843 207-470 limits assumed): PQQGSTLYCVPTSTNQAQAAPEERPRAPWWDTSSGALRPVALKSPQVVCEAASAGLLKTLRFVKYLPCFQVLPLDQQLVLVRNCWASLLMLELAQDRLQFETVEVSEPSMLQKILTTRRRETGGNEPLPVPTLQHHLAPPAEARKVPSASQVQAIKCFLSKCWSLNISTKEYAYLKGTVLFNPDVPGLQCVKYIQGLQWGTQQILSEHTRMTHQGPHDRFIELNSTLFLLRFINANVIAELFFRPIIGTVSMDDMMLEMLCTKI
Numbers stand for hits; - = inactive; . = no result given. A selection: hits, their analogues and other compounds. The true share with any hit is near 4.1%.

SMILES	DAX1 inh-1	hcDAF-12 act	hgDAF-12 ag	ssDAF-12 act	DAX1 inh-2
CC(NC(=O)c1ccc(N(C)C)cc1)C1CC2CCC1C2 (stereo unspecified)	-	-	-	-	-
CCc1ccccc1C1C(=O)c2ccccc2C1=O	-	-	-	-	-
O=S1(=O)c2c(cccc2N2CCSCC2)Oc2ccccc2CN1Cc1cn(Cc2cccc(F)c2)nn1	-	-	-	-	.
O=C(NCc1ccccc1)c1cccc(COc2cc(Cl)ccc2Cl)c1	-	-	10.7	-	-
COC(=O)CCCNC(=O)c1ccc2oc(CCCc3ccccc3)nc2c1	-	-	-	-	-
C/C(=N/NC(=O)c1ccc(Br)o1)C(C)C	-	-	11	-	-
Cc1nc(/C=C/c2ccccc2)cc(/C=C/c2ccccc2)n1	-	-	-	-	-
NNC(=O)c1ccccc1OCCOc1ccccc1	-	-	-	2.7	-
Cc1ccccc1C(=O)Nc1cc(S(=O)(=O)N2CCCCC2)ccc1N1CCN(C)CC1	-	-	-	-	5.0
C=C(C)c1cccc(C(C)(C)NC(=O)Nc2nnc(C(C)C)s2)c1	-	-	-	-	-
Cc1ccc(-n2nnc(-c3cccnc3Cl)n2)cc1	-	-	11.6	-	-
Cc1nc2ccc(C(=O)Nc3ccc(N(C)C)cc3)cc2s1	-	-	-	-	-
CCCCCCCCN1C(=O)[C@@H](CC(=O)NCCCN2CCCC2=O)C[C@@]2(C(=O)OC)C1=C[C@H](COCc1ccccc1)O[C@@H]2C	-	-	-	-	.
Cc1ccc2nc(-c3ccc(C#N)cc3)c(Cc3ccccc3)n2c1	-	-	11	-	.
Cc1cc(-n2c(C)cc(C(=O)CN3C(=O)NC4(CCCC4)C3=O)c2C)no1	-	-	-	-	5.9
C/C(=N\NC(=O)c1ccc(C)cc1C)c1ccc2c(c1)OCO2	-	-	-	1.3	-
CC(=C/c1ccccc1)/C=N/n1c(-c2ccncc2)n[nH]c1=S	-	-	-	-	-
CC1(C(=O)N2Cc3ccccc3C2)CCN1C(=O)C1(c2ccccc2)CC1 (stereo unspecified)	-	-	-	-	.
COc1ccccc1C1C(C(N)=O)=C(C)Nc2ncnn21 (stereo unspecified)	-	-	-	-	6.7
O=C(NCCC1=CCCCC1)NC1CCCCC1	-	-	11	-	-
CC(=O)c1cccc(NC(=O)c2ccc(OC3CSC3)cc2)c1	-	-	-	-	-
CCCCCNC(=O)c1c[nH]c2ccc(S(=O)(=O)N3CCC4(CC3)OCCO4)cc2c1=O	-	-	-	-	-
O=C(Cn1cnc2ccccc2c1=O)c1ccccc1	-	-	-	-	-
Cc1ccc(-c2nnc(SCC(=O)Nc3ccc4c(c3)OCCO4)n2-c2ccc(Cl)cc2)cc1	-	-	-	-	.
Cc1ccc2c(c1)C1CS(=O)(=O)N(Cc3ccc(F)cc3)CN1C2 (stereo unspecified)	-	-	-	-	.
SMILES	DAX1 inh-1	hcDAF-12 act	hgDAF-12 ag	ssDAF-12 act	DAX1 inh-2
C=C(c1cn(C(C)=O)c2ccccc12)c1cn(C(C)=O)c2ccccc12	-	5.7	-	-	-
COc1ccc2oc(=O)c(C(=O)Nc3ccccc3C)cc2c1	-	-	11.7	-	-
O=C(N/N=C/c1ccc(O)c(O)c1)N/N=C/c1ccc(O)c(O)c1	-	7.3	-	-	-
S=C(c1ccc(-c2cccc(Cl)c2)o1)N1CCOCC1	-	-	13	-	-
CCc1c(C)nc2cc(-c3ccc(Cl)cc3)[nH]n2c1=O	-	-	10.9	-	4.8
COc1ccc(-c2nc3nc(C)cc(C)n3n2)cc1	-	5.7	-	-	-
COC(=O)[C@]12C[C@H](CC(=O)NCCCCc3ccccc3)C(=O)N(Cc3ccco3)C1=C[C@H](C1CCCC1)O[C@@H]2C	-	-	-	-	.
CSc1ccccc1NC(=O)CN(C)Cc1c(O)ccc2ccccc12	-	6.2	-	-	-
C=CCc1ccccc1OCCSc1nc2ccc([N+](=O)[O-])cc2s1	-	-	-	2.0	-
O=C(Cn1c2c(sc1=O)C1c3ccccc3OCC1CS2)Nc1ccc(Cl)c(Cl)c1 (stereo unspecified)	-	-	-	-	-
O=C(Nc1ccccc1)OCCOc1ccccc1	-	-	12	-	-
Cc1cccc(CN2CCN(C(=S)Nc3ccccc3)CC2)c1	-	-	-	-	10.9

Compound activity from PubChem.
